# Screens (PubChem)
# Shown are actives, neighbours in structure and some others; about 17% of the full set was active somewhere.
# ClpP mod: qHTS Assay for Activators of ClpP; ATP-dependent Clp protease proteolytic subunit (Bacillus subtilis (strain 168)), P80244; 340,000 compounds, 1.9% hits; purified B. subtilis ClpP, FRET peptide cleavage, 20 min; Potency, µM (doses to about 57.5 µM), inactives show at the highest dose activity change, negative = active; active = well fitted falling curve with a large enough effect; inconclusive = small, poorly fitted or top-dose-only effect; inactive = no such curve, though single readings can be large or run the other way; note: the source files actives as falling curves though it sought activators and does not explain the sign; nearly all actives have a fitted effect of over 65% in size
#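 Purified B. subtilis ClpP, 10 microg/mL final in Tris/HCl pH8 with KCl, BSA, glycerol and Tween-20, cleaved an Abz/nitrotyrosine-quenched decapeptide. Fluorescence (ex 320, em 430) was read at 0 and 20 min at room temperature. Delta was normalized to 5.8 microM ADEP and DMSO/no-enzyme controls.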
# TDP1 cell noCPT: qHTS for Inhibitors of human tyrosyl-DNA phosphodiesterase 1 (TDP1): qHTS in cells in absence of CPT | DT40 Tdp1-/- hTDP1 cells, no CPT, ATP luminescence, 48 h | Potency, µM (titrated, usually from 46.2 µM), for the others: top-dose activity change, negative = growth inhibition, usual class: inhibitors | 420,000 compounds, 15% hits; note: % is set by controls: 0 for no effect and ±100 for the full control effect; nearly all actives have a fitted effect of over 55% in size
#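 Chicken DT40 Tdp1-/- cells complemented with human TDP1, screened without camptothecin (DMSO vehicle only), 400 cells/well. Compounds pin-transferred, cells incubated at 37 °C for at least 48 hr. Growth read as ATP-dependent luminescence (CellTiter-Glo, 30 min at RT).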
# DT40 TDP1 CPT: growth inhibition of DT40 Tdp1-/-;hTDP1 cells with camptothecin (screen for TDP1 inhibitors); chicken DT40 Tdp1-/-;hTDP1 cells + 20 nM CPT, ATP luminescence, 48 h; 420,000 compounds, 12% hits; Potency, µM (titrated, usually from 46.2 µM), for inactives: top-dose activity change, negative = growth inhibition, hits mostly inhibitors; note: % is set by controls: 0 for no effect and ±100 for the full control effect; nearly all actives have a fitted effect of over 55% in size
#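 Cell growth measured by CellTiter-Glo luminescence after a minimum 48 h, 37 C compound exposure with 20 nM CPT in Tdp1-knockout DT40 cells stably expressing hTDP1, seeded 400/well; qHTS titration format.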
# TDP1 block: inhibitors of human tyrosyl-DNA phosphodiesterase TDP1; Q9NUW8; recombinant TDP1, AlphaScreen DNA substrate cleavage; Potency, µM (top dose mostly 130 µM), inactives show at the highest dose activity change, negative = inhibition, hits mostly inhibitors; 350,000 compounds, 0.28% hits; note: % is set by controls: 0 for no effect and ±100 for the full control effect; nearly all actives have a fitted effect of over 40% in size
# Target sequence (Q9NUW8 whole entry, looked up): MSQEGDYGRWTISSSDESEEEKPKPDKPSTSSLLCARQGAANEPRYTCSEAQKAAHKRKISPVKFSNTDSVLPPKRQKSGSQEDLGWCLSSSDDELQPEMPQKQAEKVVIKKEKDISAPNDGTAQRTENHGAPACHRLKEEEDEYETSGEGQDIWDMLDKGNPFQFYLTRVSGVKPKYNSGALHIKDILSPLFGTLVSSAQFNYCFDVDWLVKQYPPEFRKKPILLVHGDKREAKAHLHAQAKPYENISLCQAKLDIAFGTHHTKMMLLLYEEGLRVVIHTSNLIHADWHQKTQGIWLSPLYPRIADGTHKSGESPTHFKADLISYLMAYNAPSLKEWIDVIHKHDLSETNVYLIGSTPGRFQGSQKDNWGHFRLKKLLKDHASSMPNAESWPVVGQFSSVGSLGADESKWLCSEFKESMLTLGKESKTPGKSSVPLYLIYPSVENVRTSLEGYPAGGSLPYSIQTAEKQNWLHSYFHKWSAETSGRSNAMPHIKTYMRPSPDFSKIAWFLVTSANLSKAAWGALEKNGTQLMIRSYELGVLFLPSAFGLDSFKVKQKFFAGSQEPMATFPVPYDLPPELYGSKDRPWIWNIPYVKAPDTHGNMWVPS
#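 Steps: enzyme plus compound, 15 min RT; add biotin/phosphotyrosine-FITC oligonucleotide (15 nM final), react 5 min; add donor/acceptor beads (10 ug/ml final), 10 min; read AlphaScreen. Tdp1 at 1 nM final.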
# * marks the source's active call; other numbers are inactive results; ? = inconclusive; . = not tested or not shown; [ ] = dose if it differs, or a comment. Unless noted, calls come from the whole dose curve; as a rule, active = well fitted curve in the direction sought with a large enough effect; inconclusive = small, poorly fitted or top-dose-only effect, or another doubt; inactive = no such curve, though single readings can be large; an effect the other way counts as inactive or inconclusive. Potency is the fitted concentration of half-maximal effect.
SMILES,ClpP mod,TDP1 cell noCPT,DT40 TDP1 CPT,TDP1 block
CCOC(=O)c1ccc(OCCN2C[C@H](O)[C@@H](O)[C@H](O)[C@H]2CO)cc1,.,?,-3%,.
C[C@@H]1CN([C@H](C)CO)C(=O)c2cc(Br)cnc2O[C@@H]1CN(C)C(=O)CC1CC1,1%,-19%,-1%,.
Cc1ccc(NC(=O)c2cc(S(=O)(=O)N3CCCCCC3)ccc2F)cc1F,0%,?,8.2µM*,8%
CN(C)c1cccc(NC(=O)c2cccc3c(-c4ccc(F)c(F)c4)coc23)c1,22µM*,21µM*,?,.
O=C(CCl)NCc1cc(-c2ccc(Cl)cc2)no1,.,18µM*,10µM*,6%
O=C(Oc1cccc([N+](=O)[O-])c1)N1CCCCC1,3%,-20%,-4%,3%
CC(C)C(=O)Nc1ccc(NC(=O)c2cccc3c(Br)cccc23)cc1,.,?,16µM*,.
O=[N+]([O-])c1cccc(-c2ccc3nnc(SCc4cccnc4)n3n2)c1,-3%,-16%,-24%,.
CCCOc1ccc(CN(C(=O)c2nc(SC(C)C)ncc2Cl)C2CCS(=O)(=O)C2)cc1 (configuration not stated),2%,15µM*,?,-5%
COc1ccc(CCC(=O)NO)cc1,1%,16µM*,11µM*,.
Cc1ccc(CSCC(=O)N(C)CC(=O)Nc2c(Cl)cccc2Cl)cc1,1%,?,18µM*,-7%
COc1cc(/C=N/NC(=O)Cn2nnc3ccccc32)ccc1O,-28%,?,-13%,6%
COc1cccc(Nc2nc(C(C)N)cs2)n1 (configuration not stated),-5%,?,13µM*,.
COc1ccc2nc(N3CCN(C(=O)C4CC4)CC3)sc2c1,2%,-25%,-3%,8%
O=C(Nc1nnc(C2CCCCC2)s1)C1CCN(C(=O)c2ccco2)CC1,-4%,?,?,.
COc1ccc(OC)c(CN2C(=O)c3ccccc3C2c2nnnn2Cc2ccccc2)c1 (configuration not stated),0%,21µM*,?,.
CC1CCCCN1Cc1nc2c(c(=O)n(C)c(=O)n2C)n1Cc1c(F)cccc1Cl (configuration not stated),-1%,10µM*,7.3µM*,.
Cc1c(C(=O)N(Cc2ccco2)Cc2ccccc2Cl)oc2ccc(F)cc12,-19%,15µM*,?,5%
CCOc1ccc(N(CC(=O)Nc2ccc3c(c2)OCO3)S(=O)(=O)c2ccccc2)cc1,-2%,?,?,0%[12.3 µM]
Fc1ccc(Nc2nc(SCc3ccc(Cl)cc3)nc3ccccc23)cc1,35µM*,-102%,?,-10%
COc1ccc(C(=O)/C(=C\c2ccco2)N2C=CC=CC2=C(C#N)C#N)cc1,1%,0.65µM*,0.65µM*,6%
O=C(CCl)N1N=C(c2cccs2)CC1c1ccco1 (configuration not stated),-2%,2.9µM*,2.9µM*,0%
CC(C)On1c(SCC(=O)N(C)C)nc2ccccc2c1=O,-2%,-3%,9%,3%
Cc1c(CCO)sc[n+]1CC(=O)c1ccccc1,1%,?,0.56µM*,.
CCOC(=O)c1ccc(NC(=O)C2=C(C)C(=O)OC23CCN(C(C)C)CC3)cc1,-1%,2%,?,0%
SMILES,ClpP mod,TDP1 cell noCPT,DT40 TDP1 CPT,TDP1 block
Cc1ccc(NC(=O)COc2cccc(C)c2C)cc1S(=O)(=O)N1CCCCCC1,.,18µM*,?,-3%[0.505 µM]
COc1cccc(C(=O)Nc2ccc(S(=O)(=O)N3CCN(C)CC3)cc2)c1,.,-13%,11%,8%[0.0935 µM]
C(=C\c1ccccc1)/CSc1nnc(-c2ccccn2)n1Cc1ccco1,1%,2.9µM*,2.6µM*,3%
COc1cc(C(=O)Oc2c(CN3CCOCC3)cc(Cl)c3cccnc23)cc(OC)c1OC,0%,5.2µM*,2.6µM*,7%
COc1cccc(OCCSc2nc(N)cc(N)n2)c1,1%,21µM*,?,4%
O=C1CS(=O)(=O)C2(C(=O)Nc3ccccc32)N1c1cccc(Cl)c1 (configuration not stated),3%,-22%,-19%,-2%
Cc1cccc2sc(N(CCCN(C)C)C(=O)CN3C(=O)c4ccccc4C3=O)nc12,4%,?,?,3%
C=CCN1C(=O)N/C(=C/c2ccc(N3CCOCC3)o2)C1=O,.,.,.,0%
C=CCN1c2ccccc2Sc2cnccc21,-3%,18µM*,?,.
C/C(=N/NC(=O)c1cc(C)[nH]n1)c1ccco1,.,-22%,3%,1%
COc1ccc(S(=O)(=O)NNC(=O)Nc2ccc(F)cc2)cc1,-3%,-20%,-1%,.
CC(C)Oc1ccc(CN2CCC2(C)C(=O)Nc2ccc(Cl)c(Cl)c2)cc1 (configuration not stated),-1%,?,?,.
NC(=O)CC(NC(=O)c1cccc(Br)c1)c1ccc(N2CCCCCC2)c([N+](=O)[O-])c1 (configuration not stated),0%,6.5µM*,5.8µM*,.
CC(C)N1CCc2c(sc(NC(=O)Cc3ccccc3)c2C(N)=O)C1,-1%,-22%,-7%,.
COc1ccc(NC(=O)c2cnc[nH]2)cc1,1%,?,-28%,5%
C/C(CCN1CCCc2nc(C)c(C)cc21)=N\OC[C@@H](O)COCc1ccco1,.,.,.,4%[21 µM]
CN(C)P(=O)(Nc1cccc2ccccc12)Nc1cccc2ccccc12,?,9.2µM*,8.2µM*,1%
Cc1ccc(-c2c3c([nH]c(=S)c2C#N)CCCC3)o1,-1%,?,23µM*,32µM*
C[C@@H]1CN([C@@H](C)CO)C(=O)c2cc(NC(=O)C3CC3)ccc2O[C@@H]1CN(C)C(=O)NC1CCCCC1,-6%,?,-9%,-2%
O=C(Cn1cnc2ccc(Cl)cc2c1=O)c1cccs1,-1%,-17%,-6%,-2%
